Measured values: PubChem BioAssay AID504861 (Broad Institute, 2011)
Among all 1,200 compounds or so, about 290 (24%) were called active. Not shown: some 3% with an inconclusive outcome. These entries were drawn from the full list. Potency and affinity values are given separately. Values without a mark were called inactive.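 The calls were made as follows: active = compounds lowering cell viability signal with fitted half-maximal concentration at most ten times their highest tested concentration; inconclusive = flat fit with 30 to 70% signal loss, or poor fit; inactive = the rest.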

Experiment: cytotoxicity in HEK293T cells – cell-based, CellTiter-Glo luminescence, cherry-picks, cytotoxicity control for LMP1 NF-kB inhibitor project, dose response (AID 504861)
Conditions: HEK293T viability, CellTiter-Glo ATP luminescence, 48 h; series mostly up to 26 µM; activity change, negative = cytotoxicity: at the top concentration

First: O=C(CN1C(=O)c2ccccc2S1(=O)=O)c1ccccc1
Second: O=C(NCCc1ccccc1)c1ccccc1Cl
The “activity change, negative = cytotoxicity” value of the first is higher: 16.5% for the first, 5.61% for the second.

First: COc1cc(C2NC(=O)NC(C)=C2C(=O)OC2CCCC(C)C2)cc(Br)c1O (configuration not stated)
Second: COc1cc2c(=O)n(CC3CCCO3)c(=O)n(CC(=O)Nc3cccc(Cl)c3)c2cc1OC (configuration not stated)
The “activity change, negative = cytotoxicity” value of the first is lower: 1.98% for the first, 4.18% for the second.

Going from `O=C(c1ccco1)N1CCN(S(=O)(=O)/C=C/c2ccccc2)CC1` to `CC(C)(C)c1ccc(C(=O)N2CCC(=O)N(C(CO)Cc3ccccc3)CC2)cc1` (configuration not stated), the “activity change, negative = cytotoxicity” value rises from -2.25% to 1.74%.

Going from `CCCN(CCC)S(=O)(=O)c1ccc(C(=O)Nc2nnc(-c3cc(OC)cc(OC)c3)o2)cc1` to `COc1ccc(S(=O)(=O)NC(CC(=O)NCc2ccco2)C(C)C)cc1` (configuration not stated), the “activity change, negative = cytotoxicity” value rises from 2.24% to 7.05%.

First: COc1cc(/C=N/NC(=S)Nc2cccc(C(=O)O)c2)ccc1O
Second: S=C(N/N=C/c1ccc2ncccc2c1)Nc1cccnc1
The “activity change, negative = cytotoxicity” value of the first is higher: 13.6% for the first, 0.537% for the second.

Compared with `COc1ccc(CNC(=O)N2[C@H]3CC[C@@H]2C=C(c2ccc(F)cc2OCc2ccccc2)C3)cc1OC`, `COc1ccccc1NC(=O)CC(c1ccc(OC(C)C)cc1)c1ccccc1OC` (configuration not stated) is lower in “activity change, negative = cytotoxicity” value: 8.66% for the first, 3.18% for the second.

First: CCOc1cccc(CNc2nnnn2C)c1
Second: COc1ccccc1-c1nnc(Sc2nc([N+](=O)[O-])nn2C)o1
The “activity change, negative = cytotoxicity” value of the first is higher: -0.593% for the first, -10.5% for the second.

First: Cn1c(=O)[nH]c(=O)c2c1nc(CN1CCOCC1)n2CCCc1ccccc1
Second: COc1ccc(-c2csc3ncnc(NCCN4CCOCC4)c23)cc1
The “activity change, negative = cytotoxicity” value of the first is lower: 2.77% for the first, 7.69% for the second.

First: O=C(c1ccc(C#CC2(O)CCCCC2)cc1)N1CCN(C(c2ccccc2)c2ccccc2)CC1
Second: CN(C1CCCCC1)S(=O)(=O)c1ccc(C(=O)N2CCN(c3nc4ccccc4s3)CC2)cc1
The “activity change, negative = cytotoxicity” value of the first is higher: 3.71% for the first, 3.38% for the second.

Going from `CN(CC(=O)Nc1cccnc1)S(=O)(=O)c1ccc(Br)cc1` to `CC(=O)Nc1ccc(S(=O)(=O)N2CCCC2)cc1`, the “activity change, negative = cytotoxicity” value falls from 21.2% to 10%.

Going from `CC1CCN(c2ccc(-c3ccc(NC(=O)C(F)(F)F)cc3)nn2)CC1` to `Brc1ccc(-c2csc(N3CCCCCC3)n2)cc1`, the “activity change, negative = cytotoxicity” value rises from 7.11% to 14.6%.

Going from `Cc1ccc(-c2cc(N)n3nc(-c4ccc(C)cc4)cc3n2)cc1` to `CCOc1ccc(-c2cc(C(=O)N/N=C/c3ccc(O)cc3)c3ccccc3n2)cc1`, the “activity change, negative = cytotoxicity” value falls from 10.3% to -1.88%.

Compared with `CC(=O)Nc1nc(C)c(-c2csc(Nc3cccc([N+](=O)[O-])c3)n2)s1`, `COc1ccc2cc3c(N)nn(C(=O)c4cccc([N+](=O)[O-])c4)c3nc2c1` is higher in “activity change, negative = cytotoxicity” value: -0.558% for the first, 8.36% for the second.

Compared with `Nc1ccn([C@@H]2O[C@H](CO)[C@@H](O)C2O)c(=O)n1` (some centres not stated), `CC(=O)OCC(=O)[C@@]1(O)CC[C@H]2[C@@H]3CCC4=CC(=O)CC[C@]4(C)[C@H]3[C@@H](O)C[C@@]21C` is lower in “activity change, negative = cytotoxicity” value: 1.52% for the first, 1.32% for the second.

Compared with `CCOC(=O)N1CCN(C(=O)C2CCC(=O)N(Cc3ccccc3OC)C2)CC1` (configuration not stated), `Cc1ccc(NC(=O)/C=N/OCC(=O)NCc2ccccc2Cl)cc1` is higher in “activity change, negative = cytotoxicity” value: 4.09% for the first, 4.14% for the second.

Going from `Cc1csc(NC(=O)c2ccc(N3CCCC3=O)cc2)n1` to `COc1ccc(-c2cc3nc4n(c(=O)c3s2)CCC4)cc1`, the “activity change, negative = cytotoxicity” value rises from -6.07% to -0.959%.

First: COc1ccc(/C=C2\SC(=O)N(CCCC(=O)Nc3ccc(C(=O)O)cc3)C2=O)cc1
Second: COc1ccc(-n2c(C)c(C(C)=O)c3cc(OC(C)=O)ccc32)cc1
The “activity change, negative = cytotoxicity” value of the first is higher: 1.35% for the first, -3.31% for the second.

Compared with `O=C1/C(=C/c2ccncc2)SC(=S)N1Cc1ccccc1`, `O=C(Nc1ccncc1)OCc1ccccc1` is lower in “activity change, negative = cytotoxicity” value: 3.49% for the first, -5.71% for the second.

First: CC(C)(O)C#Cc1ccc([C@@H]2C[C@H]3CN(c4ccccc4)C(=O)[C@]34CCCN24)s1
Second: CSc1ccccc1C(=O)N1CCC2(CC1)CC(=O)c1ccccc1O2
The “activity change, negative = cytotoxicity” value of the first is lower: -8.23% for the first, -2.08% for the second.

Going from `Cc1cccc(NC(=S)N=Nc2c(O)n(C)c3ccc(S(=O)(=O)N4CCOCC4)cc23)c1` to `CCC(=O)NC(c1ccc(C)cc1)c1cc(Cl)c2cccnc2c1O` (configuration not stated), the “activity change, negative = cytotoxicity” value falls from 8.1% to 4.72%.

Going from `CC(CCc1ccco1)N(C)S(=O)(=O)c1csc(C(N)=O)c1` (configuration not stated) to `CS(=O)(=O)N(CC(=O)Nc1ccc(F)cc1F)C1CCCCC1`, the “activity change, negative = cytotoxicity” value rises from 3.06% to 7.69%.

Going from `O=C(N/N=C(/CC(=O)c1cccs1)C(F)(F)F)c1ccc(O)cc1` to `O=Cc1cc(OCc2ccccc2)ccc1[B-](F)(F)F`, the “activity change, negative = cytotoxicity” value rises from 13.8% to 17.3%.

Compared with `O=c1nc(N/N=C/C=C/c2ccccc2)cn[nH]1`, `O=[N+]([O-])c1ccc(/C=N/Nc2cc(Cl)nc(-c3ccccc3)n2)cc1` is lower in “activity change, negative = cytotoxicity” value: 13.1% for the first, 3.89% for the second.

First: CCCc1cc(=O)[nH]c(SCC(=O)NC2CCCCC2)n1
Second: COc1ccc2cc(-c3cc(C(=O)OCC(=O)NC4CCS(=O)(=O)C4)c4ccccc4n3)ccc2c1 (configuration not stated)
The “activity change, negative = cytotoxicity” value of the first is higher: 0.135% for the first, -0.211% for the second.

First: C[C@@H]1CN([C@@H](C)CO)S(=O)(=O)c2ccc(/C=C/c3ccccc3)cc2O[C@@H]1CN(C)Cc1ccc(C(=O)O)cc1
Second: c1csc(CNc2ncnc3ccc(-c4ccoc4)cc23)c1
The “activity change, negative = cytotoxicity” value of the first is lower: -12.6% for the first, -9.02% for the second.

First: CSc1nc(N)nc(SCC(=O)C23CC4CC(CC(C4)C2)C3)c1C#N
Second: Cc1nn(C(C)(C)C)c(C)c1/C=N/OC(=O)Nc1ccc(Cl)c(Cl)c1
The “activity change, negative = cytotoxicity” value of the first is lower: -8.4% for the first, 7.48% for the second.
